From PubChem BioAssay
The entries come from a sample that favours hits as a whole.
Cycloheximide cs: counter-screen hit for Shiga toxin inhibitors, cycloheximide. cell reporter, cycloheximide protein synthesis inhibition counterscreen. max response, %. hit rate 12% among 300,000; in the data active means max response mostly above about 13%, no sharp cut-off; inactive means mostly below about 14%; further: read at 38.3 µM for the half of the compounds with a filed dose; 0% is about no effect
Sm TGR block: inhibitors of Schistosoma mansoni thioredoxin glutathione reductase; Q962Y6; purified TGR, DTNB reduction, TNB absorbance 405 nm; Potency, µM (series often up to 114 µM), for the others: at the highest dose activity change, negative = inhibition, actives largely listed as inhibitors; hit rate 3% among 360,000; AID 485364; further: potency means the concentration at half of the fitted maximal effect; on the % scale 0 is the no-effect control and ±100 the full control effect; nearly all actives have a fitted effect of over 60% in size
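Kinetic colorimetric format: TGR-catalysed, NADPH-driven DTNB reduction monitored via TNB absorbance. Enzyme dispensed at 20 nM; compound exposure 15 min at room temperature before reaction start.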
LmPK inhibitor: inhibitors of Leishmania mexicana pyruvate kinase | Potency, µM (top dose mostly 57.5 µM), for inactives: at the highest dose activity change, negative = inhibition, usual class: inhibitors | hit rate 0.37% among 290,000 | Q27686 | purified LmPK, Kinase-Glo ATP luminescence, 1 h; further: potency means the concentration at half of the fitted maximal effect; on the % scale 0 is the no-effect control and ±100 the full control effect
Target sequence (Q27686 whole entry, looked up): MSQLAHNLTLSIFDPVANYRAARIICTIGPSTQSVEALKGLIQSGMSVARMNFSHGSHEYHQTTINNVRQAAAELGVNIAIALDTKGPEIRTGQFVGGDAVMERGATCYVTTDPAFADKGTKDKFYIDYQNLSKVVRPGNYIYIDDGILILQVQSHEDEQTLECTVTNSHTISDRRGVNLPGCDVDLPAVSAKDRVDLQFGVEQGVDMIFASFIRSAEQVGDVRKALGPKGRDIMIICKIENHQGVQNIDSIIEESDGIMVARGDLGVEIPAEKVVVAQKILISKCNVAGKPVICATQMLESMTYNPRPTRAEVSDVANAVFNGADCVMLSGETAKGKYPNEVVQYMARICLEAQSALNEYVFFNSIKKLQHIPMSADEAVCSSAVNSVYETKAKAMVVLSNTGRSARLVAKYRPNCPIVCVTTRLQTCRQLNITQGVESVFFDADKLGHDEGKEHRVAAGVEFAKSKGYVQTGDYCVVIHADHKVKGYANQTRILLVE
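0.1 nM LmPK, 0.5 mM PEP, 0.1 mM ADP; 50 mM imidazole pH 7.2, 7 mM MgCl2, 50 mM KCl; 1 h RT. Kinase-Glo luminescence readout, normalized to no-enzyme (full inhibition) and uninhibited wells.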
TbPYK inhibitor: inhibitors of Trypanosoma brucei pyruvate kinase; Potency, µM (highest dose often 76.8 µM), inactives show top-dose activity, negative = inhibition, hits mostly inhibitors; hit rate 0.12% among 410,000; Q57TT1; TbPYK enzyme, Kinase-Glo Plus ATP luminescence, 45 min; AID 624173; further: potency means the concentration at half of the fitted maximal effect; on the % scale 0 is the no-effect control and ±100 the full control effect; nearly all actives have a fitted effect of over 50% in size
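Glycolytic pyruvate kinase of T. brucei was incubated with substrate, test compound and 130 uM ADP for 45 minutes at room temperature. Luminescent Kinase-Glo Plus signal was measured after 10 minutes.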
Giardia FBPA inh: Giardia lamblia aldolase inhibition; A8B2U2; purified Giardia FBPA; Potency, µM (titrated, usually from 59.6 µM), inactives show at the top dose activity, negative = inhibition, usual class: inhibitors; hit rate 0.71% among 290,000; further: potency means the concentration at half of the fitted maximal effect; on the % scale 0 is the no-effect control and ±100 the full control effect; nearly all actives have a fitted effect of over 55% in size
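Giardia FBPA (40 nM reagent) was preincubated 10 min at RT with compound (up to 57.5 uM final), then substrate plus GAPDH/TPI/NAD/arsenate coupling system with diaphorase/resazurin was added; resorufin fluorescence (525/598 nm) was read after 20 min.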
Shiga toxin inh: Shiga toxin inhibition. Vero cells, Shiga toxin protein synthesis inhibition reporter. inhibition, % at 38.7 µM. hit rate 9.2% among 290,000. AID 2315; in the data active means inhibition mostly above about 28%, no sharp cut-off; inactive means mostly below about 43%; further: 0% is about no effect
An asterisk follows results filed as active; [ ] = another dose, or the depositor's remark. Unless noted, the call rests on the fitted dose curve; in most records, active means well fitted curve in the direction sought with a large enough effect; inconclusive means small, poorly fitted or top-dose-only effect, or another doubt; inactive means no such curve, though single readings can be large; an effect the other way counts as inactive or inconclusive.

`CC(C)CCNC(=S)Nc1ccc([N+](=O)[O-])cc1` gave Cycloheximide cs 30*, Sm TGR block inconclusive, LmPK inhibitor -1%, TbPYK inhibitor -22%, Giardia FBPA inh 0% and Shiga toxin inh 56.
`COc1cc(Cl)ccc1OCc1cc(C(=O)NCC(C)c2ccccc2)no1` (stereo not drawn) gave Cycloheximide cs 25*, Sm TGR block 5%, LmPK inhibitor 10%, TbPYK inhibitor 3%, Giardia FBPA inh -3% and Shiga toxin inh 33.
O=C(Nc1ccccc1-c1ccccc1)c1cnccn1 was read as Cycloheximide cs 14*, Sm TGR block 6%, LmPK inhibitor 5%, TbPYK inhibitor -2%, Giardia FBPA inh 8% and Shiga toxin inh 54.
O=C(COC(=O)c1c2c(nc3ccccc13)CCN(Cc1ccccc1)C2)Nc1c(F)cccc1F was read as Cycloheximide cs 0, Sm TGR block 4%, LmPK inhibitor 3%, TbPYK inhibitor -6%, Giardia FBPA inh 6% and Shiga toxin inh 17.
For CCOc1ccc(C2C(C(=O)c3ccco3)=C(O)C(=O)N2CCN2CCOCC2)cc1OCC (stereo not drawn) the results were Cycloheximide cs 5, Sm TGR block inconclusive, LmPK inhibitor -3%, TbPYK inhibitor 2%, Giardia FBPA inh -21% and Shiga toxin inh -4.
Screening COc1ccc(Oc2c(Cl)cnn(-c3ccc(C)cc3)c2=O)cc1 returned Cycloheximide cs 14*, Sm TGR block 6%, LmPK inhibitor 0%, TbPYK inhibitor -2%, Giardia FBPA inh 3% and Shiga toxin inh 2.
For COc1ccc(-c2noc(-c3ccccc3-c3ccccc3)n2)cc1OC the results were Cycloheximide cs 4, Sm TGR block 0%, LmPK inhibitor 3%, TbPYK inhibitor 1%, Giardia FBPA inh 0% and Shiga toxin inh 6.
For Cc1ccccc1C(=O)NCc1ccc2c(c1)CCN2C(=O)c1ccc(F)cc1 the results were Sm TGR block -7% and TbPYK inhibitor -4%.
Screening CN(C)c1ccc(NC(=S)c2ccc3ccccc3n2)cc1 returned Cycloheximide cs 32*, Sm TGR block 2%, LmPK inhibitor 6%, TbPYK inhibitor 0%, Giardia FBPA inh -8% and Shiga toxin inh 113*.
Screening O=C(CS(=O)(=O)Cc1ccccc1)Nc1nc2c(s1)CCCC2 returned Cycloheximide cs -3, Sm TGR block 1%, LmPK inhibitor -7%, TbPYK inhibitor 5%, Giardia FBPA inh -1% and Shiga toxin inh 31.
CCc1nnc(NC(=O)CSc2nc3c([nH]c4ccccc43)c(=O)n2-c2ccc(Cl)cc2)s1 was read as Sm TGR block 8% and TbPYK inhibitor -5%.
Screening O=C(CO)[C@@H](O)C(O)[C@@H](O)CO (stereo partly drawn) returned Cycloheximide cs -3, TbPYK inhibitor 5%, Giardia FBPA inh 3% and Shiga toxin inh -3.
`CC(C)C[C@@H](CC#N)N1CCN(CCc2ccccc2)CCC1=O` gave Cycloheximide cs 0, Sm TGR block 0%, LmPK inhibitor -4%, TbPYK inhibitor -2%, Giardia FBPA inh -10% and Shiga toxin inh 8.
`COc1cccc(NC(=S)N(CCCN2CCOCC2)C(C)c2cc3ccccc3o2)c1` (stereo not drawn) gave Cycloheximide cs -4, Sm TGR block 4%, LmPK inhibitor 6%[11.5 µM], TbPYK inhibitor 4%, Giardia FBPA inh -4% and Shiga toxin inh -3.
For COc1ccc(C)cc1S(=O)(=O)NC(C)C(=O)Nc1ccc2c(c1)OCO2 (stereo not drawn) the results were Cycloheximide cs -3, Sm TGR block -7%, LmPK inhibitor -2%, TbPYK inhibitor -5%, Giardia FBPA inh -6% and Shiga toxin inh 20.
Screening O=C(CCCSc1nc(-c2ccco2)cc(C(F)(F)F)n1)NCC1CCCO1 (stereo not drawn) returned Cycloheximide cs 1, Sm TGR block 50µM*, LmPK inhibitor 2%, TbPYK inhibitor -3%, Giardia FBPA inh 1% and Shiga toxin inh 11.
`C#CCCCO/N=C1/C[C@@H](O)[C@@H](O)[C@@H]2[C@@H]3C(=O)N(CC)C(=O)[C@H]3CC[C@@H]12` gave Giardia FBPA inh 3%[12.9 µM].
`NCCN1C(=O)S/C(=C\c2ccc3c(c2)OCO3)C1=O` gave Cycloheximide cs -3, Sm TGR block 3%, LmPK inhibitor -1%, TbPYK inhibitor 0%, Giardia FBPA inh -15% and Shiga toxin inh -17.
`COc1ccc(OC)c(C2C(C#N)=C(N)N(N(C)C)C3=C2C(=O)CCC3)c1` (stereo not drawn) gave Cycloheximide cs 20, Sm TGR block -11%, LmPK inhibitor -1%, TbPYK inhibitor -11%, Giardia FBPA inh -19% and Shiga toxin inh 22.
`CC(C)(C)c1ccc(NC(=O)COC(=O)C2(C)CC2(Cl)Cl)cc1` (stereo not drawn) gave Cycloheximide cs 49*, Sm TGR block 3%, LmPK inhibitor 0%, TbPYK inhibitor 4%, Giardia FBPA inh -9% and Shiga toxin inh 77*.
Screening COc1ccc2cc(C(N)=O)/c(=N\NC(=O)c3ccccc3)oc2c1 returned Cycloheximide cs 44*, Sm TGR block 5%, LmPK inhibitor 0%, TbPYK inhibitor 2%, Giardia FBPA inh 0% and Shiga toxin inh 68*.
COc1ccc(-c2csc(Nc3cc(C)ccn3)n2)cc1OC was read as Cycloheximide cs 51*, Sm TGR block inconclusive, LmPK inhibitor -6%, TbPYK inhibitor -7%, Giardia FBPA inh 10% and Shiga toxin inh 63*.
Screening CCCN(C(=O)c1sc2nc3n(c(=O)c2c1C)CCCC3)c1ccccc1C returned Sm TGR block -15% and TbPYK inhibitor -1%.
`CCOc1ccc(NC(=O)c2cccc3ccccc23)cc1` gave Cycloheximide cs 18*, Sm TGR block -3%, LmPK inhibitor -5%, TbPYK inhibitor 0%, Giardia FBPA inh -5% and Shiga toxin inh 37.
For CC(C)(C)c1ccc(/C([O-])=C(/C(=S)NCc2ccco2)[n+]2ccccc2)cc1 the results were Cycloheximide cs 9, Sm TGR block 56µM*, LmPK inhibitor 3%, Giardia FBPA inh inconclusive and Shiga toxin inh -1.
For CCOc1ccc(/C=N/NC(=S)NC2CC3CC2C2C=CCC32)cc1 (stereo not drawn) the results were Cycloheximide cs 4, Sm TGR block 12%, LmPK inhibitor 12%, TbPYK inhibitor 0%, Giardia FBPA inh 2% and Shiga toxin inh 10.
For COc1ccc(S(=O)(=O)n2ccc(-c3ccc(OCCN(C)c4ccccn4)cc3)n2)cc1 the results were Cycloheximide cs 6, Sm TGR block 0%, LmPK inhibitor 4%, TbPYK inhibitor 6%, Giardia FBPA inh 2% and Shiga toxin inh -5.
Screening O=C(Nc1ccccc1Cl)c1ccc(F)c(S(=O)(=O)NCc2ccc(Cl)c(Cl)c2)c1 returned Sm TGR block 15% and TbPYK inhibitor -7%.
O=C1/C(=C/c2ccc3c(c2)OCO3)Oc2cc(OCC(=O)N3CCC[C@H]3C(=O)O)ccc21 was read as Cycloheximide cs 8.2*, Sm TGR block -18%, LmPK inhibitor -1%, TbPYK inhibitor 0%, Giardia FBPA inh -6% and Shiga toxin inh 23.
`C/C(=N\NC(=O)CSc1nc(C)cc(C)n1)c1ccc2c(c1)OCCO2` gave Cycloheximide cs 38*, Sm TGR block 8%, LmPK inhibitor 5%[11.5 µM], TbPYK inhibitor -7%, Giardia FBPA inh 0% and Shiga toxin inh 84*.
For COc1cc(/C=C/C(=O)c2ccc(C)c([N+](=O)[O-])c2)cc(OC)c1O the results were Cycloheximide cs -1, Sm TGR block -23%, LmPK inhibitor -3%, TbPYK inhibitor -22%, Giardia FBPA inh -12% and Shiga toxin inh -6.
